# From publication PMC12431657, “Discovery and mechanistic insights of dibenzoylmethane as a broad spectrum inhibitor of coronavirus” (PLOS Pathogens, 2025)
# Where a name gives a salt, the structure may show the parent alone. Read-outs that look alike come from different tables or passages of the source. Among all 3,300 compounds or so, about 60 (2%) showed an effect of 50% or more. The list comes from a sample in which strong results are over-represented; it also holds similar structures and randomly drawn compounds.
# System: HCoV-OC43
# Parameters: species or system RD; HTS, protection from HCoV-OC43 induced cell death, luminescent cell viability (CellCounting-Lite 2.0), inhibition rate
# Settings: 24 h post infection, 1 h compound pre-incubation, 10 µM, inhibitor
Compound,OC43 Inhibition rate,"OC43 Inhibition rate (OC43 Inhibition rate, 24 h)"
CC1(C)CC[C@]2(C(=O)O)CC[C@]3(C)C(=CC[C@@H]4[C@@]5(C)CC[C@H](O[C@@H]6O[C@H](C(=O)O)[C@@H](O)[C@H](O[C@@H]7OC[C@@H](O)[C@H](O)[C@H]7O[C@@H]7O[C@H](CO)[C@@H](O)[C@H](O)[C@H]7O)[C@H]6O)C(C)(C)[C@@H]5CC[C@]43C)[C@@H]2C1 [Oleanolic acid-3-O-glucosyl(1-2)xylyl(1-3)glucosiduronic acid],-0.1%,
CC(=O)c1ccc2ccccc2c1 [2-Acetonaphthone],-1.5%,
c1cncnc1 [Pyrimidine],-0.5%,
Nc1nc(O)c2[nH]nnc2n1 [8-Azaguanine],54.4%,
C/C=C/C=C/C(=O)O [Potassium sorbate],,1.3%
C=C1CCC2(C(C)C)CC12 (stereo not shown) [Sabinene],-0.5%,
C[C@@H](O)CC(=O)O [(R)-3-Hydroxybutanoic acid],,-0.8%
CC(=O)[C@H]1CC[C@H]2[C@@H]3CC=C4C[C@@H](O)CC[C@]4(C)[C@H]3CC[C@]12C [Pregnenolone],1.3%,
C[C@]12CC[C@H]3[C@@H](CC=C4C[C@@H](O)CC[C@@]43C)[C@@H]1CC[C@@H]2C(=O)CO [21-Hydroxypregnenolone],-0.2%,
C[C@H]1[C@H]2CC[C@H]3[C@@H]4CC=C5C[C@@H](N(C)C)CC[C@]5(C)[C@H]4CC[C@]23CN1C [Conessine],52.4%,
CC1(C)CC[C@]2(C(=O)O)CC[C@]3(C)C(=CC[C@@H]4[C@@]5(C)CC[C@@H](O)C(C)(C)[C@@H]5CC[C@]43C)[C@@H]2C1 [3-Epioleanolic acid],-0.6%,
OC1OC[C@@H](O)[C@H](O)[C@@H]1O (stereo partly drawn) [D-Lyxose],-0.4%,
C=C1C(=O)[C@@]23[C@H](O)C[C@@H]4C(C)(C)CC[C@H](O)[C@@]4(CO)[C@@H]2CC[C@@H]1[C@H]3O [Kamebakaurin],-2.9%,
C=C1C(=O)[C@]23[C@H](O)[C@H]1CC[C@H]2[C@@]12CO[C@]3(O)[C@@H](O)[C@@H]1C(C)(C)CC[C@@H]2O [Oridonin],17.2%,
C=C1C(=O)[C@@]23[C@@H]4OC5O[C@@]2(O)[C@@H](O)[C@@H]2C(C)(C)CC[C@@H](O)[C@]52[C@@H]3CC[C@@H]14 [ponicidin],75.9%,
"CC(C)(CC(=O)O)CC(=O)O [3,3-Dimethylglutaric acid]",-0.3%,
C/C=C(/C)C(=O)O[C@@H]1c2c(ccc3ccc(=O)oc23)OC(C)(C)[C@@H]1OC(=O)/C(C)=C\C [(-)-Anomalin],32.9%,
C/C=C(\C)C(=O)OC1c2c(ccc3ccc(=O)oc23)OC(C)(C)C1OC(=O)/C(C)=C/C (stereo not shown) [Praeruptorin B],7.3%,
"C/C=C(/C)C(=O)OC(C)(C)[C@@H]1Cc2c(ccc3ccc(=O)oc23)O1 [Columbianadin, columbianadin]",107.6%,
Nc1ccccc1C(=O)C[C@@H](N)C(=O)O [D-Kynurenine],-6.1%,
CCCCCCCCCCCCCCCCCC(=O)NCc1ccccc1 [N-Benzyloctadecanamide],-0.1%,
CCCCC/C=C\C/C=C\CCCCCCCC(=O)NCc1ccccc1 [N-Benzyllinoleamide],40%,
CCCCCCCC/C=C\CCCCCCCC(=O)NCc1ccccc1 [N-Benzyloleamide],56.9%,
COc1cc([C@@H]2[C@H]3CO[C@@]4(O)C(=O)[C@@H]2C=C([C@H]2Oc5cc(O)cc(O)c5C(=O)[C@@H]2O)[C@@H]34)ccc1O [Silydianin],-0.1%,

Compound,OC43 Inhibition rate,"OC43 Inhibition rate (OC43 Inhibition rate, 24 h)"
O=C(/C=C/c1ccccc1)OCc1ccccc1 [Benzyl cinnamate],2%,
O=C(CCCCCCCCc1ccc(O)c(O)c1)c1c(O)cccc1O [Malabaricone C],12.2%,
O=C(CCc1ccc(O)cc1)c1c(O)cc(O)cc1O [Phloretin],-0.3%,
O=C(CCCCCCCCc1ccc(O)cc1)c1c(O)cccc1O [Malabaricone B],54%,
CCCCCCCCCCCCCCCCCCCCC [Heneicosane],-0.3%,
CO[C@H]1[C@@H](O)[C@H](O[C@@H]2[C@@H](C)O[C@@H](O[C@H]3CC[C@@]4(C)[C@@H](CC[C@@]56O[C@@]57CC[C@@H](C(C)=O)[C@@]7(C)[C@H](OC(C)=O)[C@@H](OC(=O)c5ccccc5)[C@H]46)C3)C[C@H]2OC)O[C@H](C)[C@H]1O [Tenacissoside I],-4%,
Cc1ccc(O)c(O)c1 [4-Methylcatechol],-0.9%,
COc1cc(O)c(C(=O)/C=C/c2ccc(O)cc2)c(OC)c1 [Flavokawain C],4.2%,
COc1cc(O)c(C(=O)/C=C/c2ccccc2)c(O)c1 [Pinostrobin chalcone],0%,
COc1cc(O)c(C(=O)/C=C/c2ccccc2)c(OC)c1 [Flavokawain B],58.3%,
"O=C(N[C@@H](c1ccccc1)[C@@H](O)C(=O)O)c1ccccc1 [N-Benzoyl-(2R,3S)-3-phenylisoserine]",0.3%,
C/C=C(/C)C(=O)O [Angelic acid],-0.3%,
CC(=O)OC/C1=C\[C@H]2[C@@H](OC(=O)/C=C/c3ccccc3)[C@@H](C)C[C@]2(OC(C)=O)C(=O)/C(C)=C/[C@@H]2[C@H](CC1)C2(C)C [Euphorbia factor L7a],75.3%,
CCOC(=O)/C=C/c1ccccc1 [Ethyl cinnamate],-1.2%,
CC(=O)OC/C1=C/C[C@H]2[C@@H](/C=C(\C)C(=O)[C@@]3(OC(C)=O)C[C@H](C)[C@H](OC(=O)c4ccccc4)[C@@H]3[C@H]1OC(C)=O)C2(C)C [Euphorbia factor L7b],8.6%,
COc1cccc(-c2oc3ccccc3c(=O)c2O)c1 [3'-Methoxyflavonol],-2%,
O[C@H]1[C@H]2c3cc4c(cc3CN3CCC(=C[C@@H]1O)[C@H]23)OCO4 [Lycorine],60.9%,
O[C@H]1[C@H]2c3cc4c(cc3CN3CC[C@H](C[C@@H]1O)[C@H]23)OCO4 [Dihydrolycorine],0%,
c1cc2c(c3c1CC1c4cc5c(cc4CCN1C3)OCO5)OCO2 (racemic) [(±)-Stylopine],-0.3%,
OCc1cccc2ccccc12 [1-Naphthalenemethanol],2.9%,
CC(C)=CCC[C@](C)(O[C@@H]1O[C@H](CO)[C@@H](O)[C@H](O)[C@H]1O)[C@H]1CC[C@]2(C)[C@@H]1[C@H](O)C[C@@H]1[C@@]3(C)CC[C@H](O)C(C)(C)[C@@H]3CC[C@]12C [Ginsenoside C-K],38.7%,
COc1cc(/C=C/C(=O)OC[C@H]2O[C@H](O[C@]3(CO)O[C@H](CO)[C@@H](O)[C@@H]3O)[C@H](O)[C@@H](O)[C@@H]2O)cc(OC)c1O [Sibiricose A1],2.3%,
COc1ccc2cc1Oc1ccc(cc1)C[C@H]1c3cc(c(OC)cc3CCN1C)Oc1c(O)c(OC)cc3c1[C@H](C2)N(C)CC3 [Fangchinoline],41.6%,
COc1cc2c3cc1Oc1c(OC)c(OC)cc4c1[C@@H](Cc1ccc(O)c(c1)Oc1ccc(cc1)C[C@@H]3N(C)CC2)N(C)CC4 [Berbamine],0%,

Compound,OC43 Inhibition rate,"OC43 Inhibition rate (OC43 Inhibition rate, 24 h)"
COc1ccc2cc1Oc1ccc(cc1)C[C@H]1c3cc(c(OC)cc3CCN1C)Oc1c(OC)c(OC)cc3c1[C@H](C2)N(C)CC3 [tetrandrine],79.7%,
Oc1ccc(CC2NCCc3cc(O)c(O)cc32)cc1 (stereo not shown) [Higenamine (hydrochloride)],0.1%,
Oc1ccc2[nH]ccc2c1 [5-Hydroxyindole],1.1%,
COc1c2c(cc3oc(CO)cc(=O)c13)O[C@H](C(C)(C)O)C2 [Cimifugin],0.3%,
"OC1COC(O)CO1 (stereo not shown) [1,4-Dioxane-2,5-diol]",1.3%,
COc1c(C(C)C)cc2c(c1O)[C@@]1(C(=O)O)CCCC(C)(C)[C@@H]1CC2 [12-O-Methylcarnosic acid],54.1%,
CC(C)c1cc2c(c(O)c1O)[C@@]13CCCC(C)(C)[C@@H]1C[C@@H]2OC3=O [Carnosol],-0.4%,
CC(C)c1ccc2c(c1)CC[C@H]1[C@](C)(C(=O)O)CCC[C@]21C [Dehydroabietic acid],-0.5%,
COc1cc(C=CC(=O)O)cc(OC)c1O (stereo in doubt) [Sinapinic acid],1.1%,
NC1CCN(c2nc3c(cc2F)c(=O)c(C(=O)O)cn3-c2ccc(F)cc2F)C1 (stereo not shown) [Tosufloxacin (tosylate hydrate)],58.8%,
CCn1cc(C(=O)O)c(=O)c2ccc(C)nc21 [Nalidixic acid],0.1%,
"O=C(O)C(O)c1ccc(O)c(O)c1 (stereo not shown) [3,4-Dihydroxymandelic acid]",-0.2%,
CC(C)=CCC/C(C)=C/Cc1cc(-c2coc3cc(O)ccc3c2=O)ccc1O [Corylifol A],-2.2%,
CCCC(=O)C(=O)O [2-Oxovaleric acid],-0.9%,
COc1ccc(/C=C/C(=O)O)cc1 [4-Methoxycinnamic acid],,-0.5%
CSCC[C@H](NC(C)=O)C(=O)O [N-Acetyl-L-methionine],0.8%,
C[C@@H]1CC[C@@]2(OC1)O[C@H]1C[C@H]3[C@@H]4CC=C5C[C@@H](O)C[C@@H](O[C@@H]6O[C@H](C)[C@H](O)[C@H](O[C@@H]7OC[C@@H](O)[C@H](O)[C@H]7O)[C@H]6O[C@@H]6O[C@@H](C)[C@H](O)[C@@H](O)[C@H]6O)[C@]5(C)[C@H]4CC[C@]3(C)[C@H]1[C@@H]2C [Ophiopogonin D'],,-0.3%
C[C@@H]1CC[C@@]2(OC1)O[C@H]1C[C@H]3[C@@H]4CC=C5C[C@@H](O)C[C@@H](O[C@@H]6O[C@H](C)[C@H](O)[C@H](O[C@@H]7OC[C@@H](O)[C@H](O)[C@H]7O)[C@H]6O[C@@H]6O[C@@H](C)[C@H](O)[C@@H](O)[C@H]6O)[C@]5(C)[C@H]4CC[C@]3(C)[C@H]1[C@@H]2C [Ophiopogonin D],,1.6%
C[C@@H]1CC[C@@]2(OC1)O[C@H]1C[C@H]3[C@@H]4CC=C5C[C@@H](O[C@@H]6O[C@H](CO)[C@@H](O)[C@H](O)[C@H]6O[C@@H]6O[C@@H](C)[C@H](O)[C@@H](O)[C@H]6O)CC[C@]5(C)[C@H]4CC[C@]3(C)[C@H]1[C@@H]2C [Prosapogenin A],-12%,
"C[C@@H]1CC[C@@]2(OC1)O[C@H]1C[C@H]3[C@@H]4CC=C5C[C@@H](O)C[C@@H](O[C@@H]6O[C@H](C)[C@H](O)[C@H](O[C@@H]7OC[C@@H](O)[C@H](O)[C@H]7O)[C@H]6O[C@@H]6O[C@H](CO)[C@@H](O)[C@H](O)[C@H]6O)[C@]5(C)[C@H]4CC[C@]3(C)[C@H]1[C@@H]2C [Saponin C, from Liriope muscari]",66.4%,
C[C@@H]1CC[C@@]2(OC1)O[C@H]1C[C@H]3[C@@H]4CC=C5C[C@@H](O[C@@H]6O[C@H](CO)[C@@H](O)[C@H](O[C@@H]7O[C@H](CO)[C@@H](O)[C@H](O)[C@H]7O)[C@H]6O[C@@H]6O[C@@H](C)[C@H](O)[C@@H](O)[C@H]6O)CC[C@]5(C)[C@H]4CC[C@]3(C)[C@H]1[C@@H]2C [Gracillin],7%,
C[C@H]1CC[C@@]2(OC1)O[C@H]1C[C@H]3[C@@H]4CC=C5C[C@@H](O[C@@H]6O[C@H](CO)[C@@H](O)[C@H](O[C@@H]7OC[C@@H](O)[C@H](O)[C@H]7O)[C@H]6O[C@@H]6O[C@@H](C)[C@H](O)[C@@H](O)[C@H]6O)CC[C@]5(C)[C@H]4CC[C@]3(C)[C@H]1[C@@H]2C [Liriope muscari baily saponins C],66.1%,
